# Data published in PubChem BioAssay (NCATS).
# Results filed as inconclusive are left out. A call without a number means that no potency is given here. A number with no mark means an inactive call. Active and inactive are the calls of the source. Calls follow the shape of the dose curve; as a rule, active = well fitted inhibition curve with a large enough effect; inconclusive = small, poorly fitted or top-dose-only effect; inactive = flat fitted curve, though single readings scatter.
# Key:
# [1] = qHTS profiling for inhibitors of Plasmodium falciparum proliferation (AID 504749); also: nearly all actives have a fitted effect of over 60% in size; settings: P. falciparum in erythrocytes, SYBR Green DNA, 72 h
# Method in brief: (§1)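 SYBR Green fluorescence (ex 485 nm, em 535 nm) reports parasite DNA after 72 h compound exposure of infected red cells at 0.3% parasitemia, 2.5% hematocrit; signal normalized to 0.29 uM artemisinin and vehicle wells.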
# 3D7 = test: as above; settings: P. falciparum in erythrocytes, SYBR Green DNA, 72 h; series mostly up to 28.7 µM
# Method in brief: as §1
# AA1029 = test: as above; settings: P. falciparum in erythrocytes, SYBR Green DNA, 72 h; series mostly up to 28.7 µM
# Method in brief: as §1
# AS120 = test: as above; settings: P. falciparum in erythrocytes, SYBR Green DNA, 72 h; series mostly up to 28.7 µM
# Method in brief: as §1
# ATS189 = test: as above; settings: P. falciparum in erythrocytes, SYBR Green DNA, 72 h; series mostly up to 28.7 µM
# Method in brief: as §1
# ATS95 = test: as above; settings: P. falciparum in erythrocytes, SYBR Green DNA, 72 h; series mostly up to 28.7 µM
# Method in brief: as §1
# C2A = test: as above; settings: P. falciparum in erythrocytes, SYBR Green DNA, 72 h; series mostly up to 28.7 µM
# Method in brief: as §1
# CP185 = test: as above; settings: P. falciparum in erythrocytes, SYBR Green DNA, 72 h; series mostly up to 28.7 µM
# Method in brief: as §1
# CP191 = test: as above; settings: P. falciparum in erythrocytes, SYBR Green DNA, 72 h; series mostly up to 28.7 µM
# Method in brief: as §1
# 7G8 = test: as above; settings: P. falciparum in erythrocytes, SYBR Green DNA, 72 h; series mostly up to 28.7 µM
# Method in brief: as §1
# [2] = at 28.7 µM (top of the series), parasite line A
# [3] = at 28.7 µM (top of the series), parasite line B
# [4] = at 12.8 µM (top of the series), parasite line A
# Potency is read from the fitted curve at half-maximal effect.
SMILES,"activity, negative = inhibition [1, 2] [%]","activity, negative = inhibition [1, 3] [%]",Potency (3D7),Potency (AA1029),Potency (AS120),Potency (ATS189),Potency (ATS95),Potency (C2A),Potency (CP185),Potency (CP191),Potency ([1]; parasite line A),Potency ([1]; parasite line B),Potency (7G8),"activity, negative = inhibition [1, 4] [%]","activity, negative = inhibition ([1]; at 12.8 µM (top of the series), parasite line B) [%]"
CCCCCCCCOC(=O)c1ccccc1C(=O)OCCCCCCCC,10.9,-23.5,inactive,inactive,inactive,inactive,inactive,inactive,inactive,inactive,,,,,
Clc1ccc(C2(Cn3cncn3)OCCO2)c(Cl)c1,8.04,-7.5,inactive,inactive,inactive,inactive,inactive,inactive,inactive,inactive,,,,,
N#CC(C#N)=Cc1cc(O)c(O)c(O)c1,,,10 µM (active),12.6 µM (active),8.91 µM (active),,,10 µM (active),8.91 µM (active),,11.2 µM (active),11.2 µM (active),4.47 µM (active),,
CCOP(=O)(OCC)O/C(=C/Cl)c1ccc(Cl)cc1Cl,-27.9,-21.8,inactive,inactive,,inactive,inactive,inactive,,inactive,,,,,
CN1CCCC(=C(c2cccs2)c2cccs2)C1,,-19.2,inactive,,,,,inactive,,inactive,,,,,
C[C@H]1CCC[C@H](O)CCCCCc2cc(O)cc(O)c2C(=O)O1,,-17.3,inactive,,,inactive,inactive,inactive,inactive,,,,12.6 µM (active),,
C/C(=C\c1csc(C)n1)[C@@H]1C[C@@H]2O[C@]2(C)CCC[C@H](C)[C@H](O)[C@@H](C)C(=O)C(C)(C)[C@@H](O)CC(=O)O1,,,0.0032 µM (active),0.0045 µM (active),0.0025 µM (active),0.0071 µM (active),0.0035 µM (active),0.0045 µM (active),0.002 µM (active),0.0028 µM (active),0.002 µM (active),0.0035 µM (active),,,
C[C@@H](Cc1ccccc1)NCCC(c1ccccc1)c1ccccc1,,,,,,inactive,,inactive,,,,,4.47 µM (active),-17.6,
c1cc2c(c(NC3=NCCN3)c1)CCCC2,-15.6,-7.85,inactive,inactive,inactive,inactive,inactive,inactive,inactive,inactive,,,,,
CC(=O)O[C@H]1CC[C@H]2[C@@H]3CCC4=CC(=O)CCC4=C3C=C[C@]12C,4.1,0.383,inactive,inactive,inactive,inactive,inactive,inactive,inactive,inactive,,,,,
Clc1ccc(Cl)cc1,7.27,,inactive,inactive,inactive,inactive,inactive,inactive,inactive,inactive,,,inactive,,
CN1[C@@H]2CC[C@H]1CC(OC1c3ccccc3CCc3ccccc31)C2 (some centres undefined),,,inactive,3.55 µM (active),3.55 µM (active),,,,,2.51 µM (active),3.98 µM (active),,3.98 µM (active),,
CCCCCCCCCC(=O)O[C@H]1CC[C@H]2[C@@H]3CCC4=CC(=O)CC[C@]4(C)[C@H]3CC[C@]12C,8.28,-5.1,,inactive,inactive,inactive,inactive,inactive,inactive,inactive,,,inactive,,
CCCC(C)(COC(N)=O)COC(=O)NC1CC1 (centres undefined),8.1,1.21,inactive,inactive,inactive,inactive,inactive,inactive,inactive,inactive,,,,,
CCC(=O)O[C@@](Cc1ccccc1)(c1ccccc1)[C@@H](C)CN(C)C,,,inactive,inactive,inactive,inactive,inactive,inactive,inactive,inactive,,,,-5.92,-0.756
c1ccc(C2(N3CCCC3)CCCCC2)cc1,,,12.6 µM (active),11.2 µM (active),11.2 µM (active),inactive,,inactive,12.6 µM (active),11.2 µM (active),12.6 µM (active),,11.2 µM (active),,
CCC1(c2ccccc2)C(=O)NC(=O)NC1=O,5.22,9.88,inactive,inactive,,inactive,inactive,inactive,inactive,inactive,,,inactive,,
CCNC(C)Cc1cccc(C(F)(F)F)c1 (centres undefined),6.39,,inactive,inactive,inactive,inactive,inactive,inactive,inactive,inactive,,,inactive,,
CNC1(c2ccccc2Cl)CCCCC1=O (centres undefined),12.4,,inactive,inactive,inactive,inactive,,inactive,inactive,,,,inactive,,
